The values below come from PubChem BioAssay (EPA / NIEHS).

Conditions in all cases: mRNA level, 48 h; actives raise or lower the signal
Read-out in assay [1]: Interleukin 6 Receptor (IL6R), IL6R (gene 3570)
Description: LTEA_HepaRG_IL6R: Life Technologies and Expression Analysis (LTEA) Assay for Interleukin 6 Receptor (IL6R) using HepaRG (AID 2283510).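 As to AC50: differentiated human HepaRG liver cells in serum-free induction medium; TaqMan qRT-PCR signal normalized to ACTB GAPDH and POLR2A housekeeping genes.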 Put shortly:
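HepaRG, 48 h exposure, 8-pt half-log series, top 100 uM, 0.5% DMSO vehicle, duplicates. Read-out: TaqMan qRT-PCR of IL6R transcript, housekeeping-gene normalized. Gain or loss fitted relative to DMSO baseline.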

Read-out in assay [2]: Potassium channel subfamily K member 1 (KCNK1), KCNK1 (gene 3775)
Description: LTEA_HepaRG_KCNK1: Life Technologies and Expression Analysis (LTEA) Assay for Potassium channel subfamily K member 1 (KCNK1) using HepaRG (AID 2283511). The essentials: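 HepaRG, 48 h exposure, 8-pt half-log series top 100 uM, 0.5% DMSO vehicle, duplicates. Readout: KCNK1 transcript by qRT-PCR (Fluidigm array), housekeeping-normalized; bidirectional curve fit relative to DMSO baseline.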

Read-out in assay [3]: Keratin 19 (KRT19), KRT19 (gene 3880)
In words: LTEA_HepaRG_KRT19: Life Technologies and Expression Analysis (LTEA) Assay for Keratin 19 (KRT19) using HepaRG (AID 2283512). The essentials:
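Readout is qRT-PCR of KRT19 mRNA, normalized to ACTB, GAPDH and POLR2A, from HepaRG cells treated 48 h with eight-point half-log dilutions topping at 100 uM. Activity in either direction is scored relative to 0.5% DMSO vehicle.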

Read-out in assay [4]: JUN Transcription Factor, JUN (gene 3725)
Description: LTEA_HepaRG_JUN: Life Technologies and Expression Analysis (LTEA) Assay for JUN Transcription Factor using HepaRG (AID 2283513). The essentials: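 HepaRG, 48 h exposure, 8-pt half-log series top 100 uM, 0.5% DMSO, duplicate. JUN mRNA by qRT-PCR (Fluidigm), housekeeping-normalized (ACTB/GAPDH/POLR2A); bidirectional curve fit vs DMSO baseline.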

Read-out in assay [5]: Lipase C (LIPC), LIPC (gene 3990)
In words: LTEA_HepaRG_LIPC: Life Technologies and Expression Analysis (LTEA) Assay for Lipase C (LIPC) using HepaRG (AID 2283514). The essentials:
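HepaRG, 48 h exposure, 8-pt half-log series from 100 uM in 0.5% DMSO, duplicates. Readout: LIPC mRNA by Fluidigm qRT-PCR, housekeeping-normalized (ACTB/GAPDH/POLR2A). Gain or loss fitted bidirectionally against DMSO baseline.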

Read-out in assay [6]: Lipoprotein lipase (LPL), LPL (gene 4023)
In words: LTEA_HepaRG_LPL: Life Technologies and Expression Analysis (LTEA) Assay for Lipoprotein lipase (LPL) using HepaRG (AID 2283515). Put shortly:
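HepaRG, 48 h exposure, 8-pt half-log dilutions from 100 uM, 0.5% DMSO vehicle, duplicates; qRT-PCR (Fluidigm array) of LPL mRNA vs housekeeping genes; bidirectional curve fit relative to DMSO baseline.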

Read-out in assay [7]: MicroRNA 122 (MIR122), gene 406906
Description: LTEA_HepaRG_MIR122: Life Technologies and Expression Analysis (LTEA) Assay for MicroRNA 122 (MIR122) using HepaRG (AID 2283516). Also: the transcript read is the microRNA miR-122. The essentials:
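qRT-PCR read-out (TaqMan, Fluidigm array), normalized to three housekeeping genes; HepaRG cells dosed 48 h at 8 concentrations up to 100 uM in 0.5% DMSO, duplicate; gain or loss fitted against DMSO baseline.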

Read-out in assay [8]: matrix metalloproteinase-10 (MMP10), MMP10 (gene 4319)
Description: LTEA_HepaRG_MMP10: Life Technologies and Expression Analysis (LTEA) Assay for matrix metalloproteinase-10 (MMP10) using HepaRG (AID 2283517). Put shortly: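 Transcript levels come from Fluidigm qRT-PCR normalized to three housekeeping genes, with curves fitted bidirectionally against 0.5% DMSO. Human HepaRG cells were dosed for 48 hours at concentrations up to 100 uM.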

Read-out in assay [9]: MYC, MYC (gene 4609)
Description: LTEA_HepaRG_MYC: Life Technologies and Expression Analysis (LTEA) Assay for MYC using HepaRG (AID 2283518). Put shortly:
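Expression changes were scored by TaqMan qRT-PCR with ACTB, GAPDH and POLR2A normalization. Cultures in serum-free induction medium received duplicate 8-point concentration series, highest 100 uM, for 48 h; DMSO (0.5%) served as baseline.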

Read-out in assay [10]: matrix metalloproteinase-3 (MMP3), MMP3 (gene 4314)
Description: LTEA_HepaRG_MMP3: Life Technologies and Expression Analysis (LTEA) Assay for matrix metalloproteinase-3 (MMP3) using HepaRG (AID 2283519). Put shortly: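 qRT-PCR read-out of MMP3 mRNA (normalised to three housekeeping genes) in HepaRG liver cells after 48 h chemical exposure; 8-point half-log series, top 100 uM, 0.5% DMSO vehicle. Bidirectional curve fitting against DMSO baseline.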

Broadly, the AC50 is the concentration giving half of the maximal activity seen.

Several values for one entry are separate records, joined by “and”; a condition that tells them apart may be missing. Identical values can stand only once. Some compounds were tested as several samples or in several runs, with calls that do not always agree. Activity calls are given as the source filed them. The calls were made as follows: active = hit-call score of the fitted dose curve at least 0.9, where 1 is the maximum; inactive = score below 0.9.

For the compound `O=C(O)C(F)(F)C(F)(F)C(F)(F)C(F)(F)C(F)(F)C(F)(F)F`, the outcome in [1], in [2], in assay [3], in assay [4], in assay [5] and in assay [6] was inactive. In addition, the compound was classed as inactive in assay [7], in [8], in assay [9] and in assay [10].
With `CCOP(=S)(OCC)SCSP(=S)(OCC)OCC`, the AC50 is 0.064 µM (active) in [1] and 0.09 µM (active) in assay [9]. For the same compound, the result in assay [2], in assay [3], in [4], in assay [5], in assay [6] and in [7] was inactive. Besides, the compound was classed as inactive in [8] and in assay [10].
Take `Oc1cccc2cccnc12`: the outcome in [1], in [2], in [3], in [4], in assay [5] and in assay [6] was inactive. For the same compound, the outcome in assay [7], in [8], in assay [9] and in assay [10] was inactive.
`CN(C)N=O`: the compound was classed as inactive in assay [1], in assay [2], in assay [3], in assay [4], in assay [5] and in [6]. Besides, the outcome in assay [7], in [8] and in assay [9] was inactive.
On to `COc1cc(-c2ccc(N)c(OC)c2)ccc1N`, for which the result in [1], in [2], in [3], in [4], in assay [5] and in assay [6] was inactive. Further, the outcome in [7], in assay [8] and in assay [9] was inactive. The AC50 was 42.3 µM (active) in assay [3]; 50 µM (active) in [4]; 50 µM (active) in assay [5]; 79.7 µM (active) in [7]; 50 µM (active) in [9]; 39.3 µM (active) and 2.3 µM (active) in assay [10].
`CCOP(=S)(OCC)Oc1nc(Cl)c(Cl)cc1Cl`: the call in [1], in assay [2], in assay [3], in assay [4], in assay [5] and in [6] was inactive. The outcome in assay [7], in assay [8], in [9] and in [10] was inactive.
With `O=C(Nc1ccc2[nH]ccc2c1)c1cc2cc(F)ccc2n1Cc1cccc(F)c1`, the AC50 in assay [1] is 89.5 µM (active); in [3], 50 µM (active); in assay [4], 50 µM (active); in assay [5], 59.7 µM (active); in assay [6], 19.9 µM (active); in assay [7] it was 24.9 µM (active). Further, the figures for the AC50 in [8] and in assay [9] were 29 µM (active) and 15.7 µM (active), respectively. In addition, the compound was classed as inactive in assay [2] and in assay [10].
On to `CC(C)(C)CC(C)(C)c1ccc(O)cc1`, for which the outcome in assay [1], in assay [2], in assay [4], in assay [5], in assay [6] and in assay [7] was inactive. The result in assay [8], in [9] and in assay [10] was inactive. Also, the AC50 in assay [3] was 25.9 µM (active).
On to `O=C1C2(Cl)C3(Cl)C4(Cl)C(Cl)(Cl)C5(Cl)C3(Cl)C1(Cl)C5(Cl)C24Cl` (centres undefined), for which the AC50 was 90.8 µM (active) in [1]; 93.5 µM (active) in assay [3]; 91.1 µM (active) in [4]; 91.9 µM (active) in [6]; 93.8 µM (active) in assay [7]; 88.8 µM (active) in assay [8]. The AC50 in [9] is 24.9 µM (active). Further, the compound was called inactive in [2], in assay [5] and in assay [10].
`C[C@]12CCC(=O)C[C@@H]1CC[C@@H]1[C@@H]2CC[C@]2(C)[C@@H](O)CC[C@@H]12`: the compound was called inactive in assay [1], in [2], in [3], in [4], in [5] and in assay [6]. Besides, the call in assay [7], in assay [8], in [9] and in [10] was inactive.
As to `ClCC(Cl)CCl`, the result in [1], in [2], in assay [3], in [4], in assay [5] and in assay [6] was inactive. For the same compound, the call in assay [7], in assay [8], in assay [9] and in assay [10] was inactive.
Consider `CCN1CCC2(CC1)COc1cc3c(cc12)N(C(=O)c1ccc(-c2ccc(-c4nnc(C)o4)cc2C)cc1)CC3`, for which the AC50 in assay [1] was 31.8 µM (active); in assay [2] it was 29.3 µM (active); in [4], 18.2 µM (active); in [6], 32.7 µM (active); in assay [8], 76.1 µM (active); in [10], 46.8 µM (active). Besides, the compound was called inactive in assay [3], in assay [5], in assay [7] and in assay [9].
For `C[C@@H]1C[C@@H]([C@H](O)CC2CC(=O)NC(=O)C2)C(=O)[C@@H](C)C1`, the compound was called inactive in [1] and in assay [8]. Further, the AC50 was 12.2 µM (active) in assay [2]; 12.5 µM (active) in assay [3]; 30 µM (active) in assay [4]; 20 µM (active) in [5]; 92.2 µM (active) in [6]; 10.6 µM (active) in assay [7]. For the same compound, the AC50 was 13.9 µM (active) in [9] and 83.3 µM (active) in assay [10].
Consider `CC(C)(OO)c1ccccc1`, for which the outcome in assay [1], in [2], in [3], in assay [4], in [5] and in [6] was inactive. The result in assay [7], in assay [8], in assay [9] and in [10] was inactive.
For the compound `CCC(=O)C(CC(C)N(C)C)(c1ccccc1)c1ccccc1` (centres undefined), the compound was classed as inactive in assay [1], in assay [2], in assay [4], in assay [5], in assay [6] and in assay [7]. The compound was called inactive in assay [8], in [9] and in assay [10]. Further, the AC50 in assay [3] is 18.9 µM (active).
